PubChem BioAssay (EPA / NIEHS)
“And” between values parts separate entries of the source, which are not always exact repeats. Equal entries are not always repeated. Some compounds were tested as several samples or in several runs, with calls that do not always agree. The source made the active and inactive calls. Rule for the calls: active = hit-call score of the fitted dose curve at least 0.9, where 1 is the maximum; inactive = score below 0.9.

Key:
[1] = target: Paired box protein Pax-6 (Homo sapiens) (UniProt P26367); experiment: ATG_Pax6_CIS: Attagene CIS-FACTORIAL HepG2 Assay for human Paired Box 6 (PAX6) (AID 2282956); settings: HepG2 CIS-FACTORIAL PAX6 reporter transcription, RNA readout; actives raise or lower the signal
Sequence of Paired box protein Pax-6 (Homo sapiens) (P26367 whole entry, looked up): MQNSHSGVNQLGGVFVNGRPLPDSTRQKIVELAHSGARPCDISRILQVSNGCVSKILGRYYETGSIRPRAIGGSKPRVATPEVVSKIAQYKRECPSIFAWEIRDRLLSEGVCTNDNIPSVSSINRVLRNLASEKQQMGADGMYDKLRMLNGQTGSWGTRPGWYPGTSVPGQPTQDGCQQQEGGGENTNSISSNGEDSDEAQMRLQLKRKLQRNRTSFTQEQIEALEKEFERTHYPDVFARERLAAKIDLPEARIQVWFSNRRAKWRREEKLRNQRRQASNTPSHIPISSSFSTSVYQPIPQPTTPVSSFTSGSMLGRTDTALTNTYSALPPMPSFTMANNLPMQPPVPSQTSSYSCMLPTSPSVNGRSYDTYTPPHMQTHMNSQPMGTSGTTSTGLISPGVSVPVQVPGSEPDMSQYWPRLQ
Method in brief: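 Fluorescent RT-PCR products separated by capillary electrophoresis report PAX6-linked promoter mRNA in HepG2 cells 24 h post-dose. Curves fitted bidirectionally, DMSO as negative control.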

[2] = ATG_PXRE_CIS: Attagene CIS-FACTORIAL HepG2 Assay for human Pregnane X Receptor Element (PXRE) (AID 2282957); settings: HepG2 Attagene CIS-FACTORIAL PXRE reporter, mRNA; actives raise or lower the signal
Method in brief: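 Fluorescent capillary electrophoresis of amplified reporter cDNA gave the signal, collected 24 h after dosing HepG2 cells that held transfected cis-element reporter constructs.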

[3] = ATG_PPRE_CIS: Attagene CIS-FACTORIAL HepG2 Assay for human Peroxisome Proliferator-activated Response Element (PPRE) (AID 2282958); settings: HepG2 PPRE cis-element reporter, Attagene transcription factor profiling; actives raise or lower the signal
Method in brief: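 PPRE activity in HepG2: transient cis-reporter transfection, 24 h compound incubation, reporter mRNA by RT-PCR and CE fluorescence; gain/loss fitted against DMSO.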

[4] = ATG_RORE_CIS: Attagene CIS-FACTORIAL HepG2 Assay for human RAR-related Orphan Receptor Element (RORE) (AID 2282959); settings: HepG2 Attagene cis-factorial RORE reporter, mRNA; actives raise or lower the signal
Method in brief: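 A 24-hour exposure of transfected HepG2 hepatoma cells precedes RNA isolation and reporter RT-PCR. Labeled products are digested with HpaI and resolved by capillary electrophoresis, with gain or loss of signal scored relative to DMSO.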

[5] = ATG_Sox_CIS: Attagene CIS-FACTORIAL HepG2 Assay for human SRY-box transcription factor (SOX) (AID 2282960); settings: HepG2 Attagene cis-factorial SOX reporter, mRNA; actives raise or lower the signal
Method in brief: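 HepG2, cis reporter units, 24 h exposure. Reporter mRNA: RT-PCR → FAM labelling → HpaI → CE fluorescence. Bidirectional fit vs DMSO.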

[6] = target: Transcription factor Sp1 (Homo sapiens) (UniProt P08047); experiment: ATG_Sp1_CIS: Attagene CIS-FACTORIAL HepG2 Assay for human Specificity Protein 1 (Sp1) (AID 2282961); settings: HepG2 Sp1 cis-reporter transcription, actives raise or lower the signal
Sequence of Transcription factor Sp1 (Homo sapiens) (P08047 whole entry, looked up, the tested form may be a part): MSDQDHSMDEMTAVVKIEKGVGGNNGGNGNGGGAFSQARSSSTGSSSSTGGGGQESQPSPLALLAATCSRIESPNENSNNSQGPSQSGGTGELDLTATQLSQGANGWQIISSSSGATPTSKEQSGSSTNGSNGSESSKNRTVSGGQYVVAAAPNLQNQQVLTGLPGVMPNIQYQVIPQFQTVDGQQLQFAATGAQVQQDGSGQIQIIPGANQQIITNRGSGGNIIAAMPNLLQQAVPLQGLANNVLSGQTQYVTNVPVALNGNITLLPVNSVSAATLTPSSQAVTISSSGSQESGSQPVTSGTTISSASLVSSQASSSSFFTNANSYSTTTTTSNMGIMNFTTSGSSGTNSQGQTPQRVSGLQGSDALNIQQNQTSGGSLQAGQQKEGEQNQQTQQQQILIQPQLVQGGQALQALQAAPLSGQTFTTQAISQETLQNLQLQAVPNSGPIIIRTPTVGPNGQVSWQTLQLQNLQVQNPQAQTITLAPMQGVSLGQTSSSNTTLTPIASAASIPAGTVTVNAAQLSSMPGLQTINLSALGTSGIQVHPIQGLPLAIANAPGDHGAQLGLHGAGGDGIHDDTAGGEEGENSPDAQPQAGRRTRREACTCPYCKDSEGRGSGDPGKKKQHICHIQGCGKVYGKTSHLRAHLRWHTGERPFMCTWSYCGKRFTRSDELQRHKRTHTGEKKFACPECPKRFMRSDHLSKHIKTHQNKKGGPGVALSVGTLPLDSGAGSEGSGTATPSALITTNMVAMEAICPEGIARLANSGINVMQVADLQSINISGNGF
Method in brief: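 Liver-derived HepG2 cells, cis-element reporter library, 24 h treatment; RNA isolated, cDNA amplified with reporter-specific primers, FAM-labeled fragments sized on capillary analyzer. DMSO baseline, bidirectional curve fit.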

[7] = ATG_SREBP_CIS: Attagene CIS-FACTORIAL HepG2 Assay for human Sterol Regulatory Element Binding (SREBP) (AID 2282962); settings: HepG2 Attagene cis-factorial SREBP reporter, mRNA; actives raise or lower the signal
Method in brief: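 Endogenous factor activity is measured in HepG2 through multiplexed reporter units under cis-element control. Following a 24 h incubation, reporter transcripts are reverse-transcribed, PCR-amplified and sized by capillary electrophoresis; activity is fitted in both directions relative to DMSO.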

[8] = target: Signal transducer and activator of transcription 3 (Homo sapiens) (UniProt P40763); experiment: ATG_STAT3_CIS: Attagene CIS-FACTORIAL HepG2 Assay for human Signal Transducer and Activator of Transcription 3 (STAT3) (AID 2282963); settings: HepG2, Attagene cis-factorial STAT3 reporter transcription; actives raise or lower the signal
Sequence of Signal transducer and activator of transcription 3 (Homo sapiens) (P40763 whole entry, looked up): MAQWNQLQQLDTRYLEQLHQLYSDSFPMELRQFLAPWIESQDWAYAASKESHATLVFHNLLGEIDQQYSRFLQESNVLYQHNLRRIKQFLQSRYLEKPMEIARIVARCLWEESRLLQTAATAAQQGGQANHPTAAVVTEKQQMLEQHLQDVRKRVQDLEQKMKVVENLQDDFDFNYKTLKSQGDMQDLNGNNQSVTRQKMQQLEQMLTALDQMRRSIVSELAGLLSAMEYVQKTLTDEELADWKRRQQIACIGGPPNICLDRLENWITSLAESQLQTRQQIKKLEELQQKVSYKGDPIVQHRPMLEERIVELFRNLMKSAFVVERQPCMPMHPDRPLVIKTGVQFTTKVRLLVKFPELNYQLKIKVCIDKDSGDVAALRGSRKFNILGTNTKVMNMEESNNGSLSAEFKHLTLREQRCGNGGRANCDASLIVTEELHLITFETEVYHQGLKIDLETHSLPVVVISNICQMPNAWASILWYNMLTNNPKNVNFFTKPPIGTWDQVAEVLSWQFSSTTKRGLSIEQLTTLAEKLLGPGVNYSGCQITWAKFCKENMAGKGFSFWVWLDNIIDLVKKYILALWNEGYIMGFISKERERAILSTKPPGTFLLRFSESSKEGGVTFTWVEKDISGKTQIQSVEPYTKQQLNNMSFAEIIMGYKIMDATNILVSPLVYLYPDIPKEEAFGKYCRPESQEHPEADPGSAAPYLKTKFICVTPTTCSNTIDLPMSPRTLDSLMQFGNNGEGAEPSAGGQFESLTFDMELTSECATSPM
Method in brief: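 Readout is reporter transcript quantified by RT-PCR and capillary electrophoresis, with 6-FAM primer extension and HpaI digestion. Total RNA is taken 24 h after dosing transiently transfected HepG2 carrying cis-regulated reporter units. Bidirectional fit against DMSO.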

[9] = ATG_TA_CIS: Attagene CIS-FACTORIAL HepG2 Assay for human TA Basal Promoter (AID 2282964); settings: HepG2 Attagene CIS-factorial TA basal promoter reporter; actives raise or lower the signal
Method in brief: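 Transient MRTU transfection of HepG2 preceded 24 h compound exposure. Reporter mRNA levels were then read by RT-PCR with capillary electrophoresis, and this background-control endpoint was fitted bidirectionally to DMSO.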

[10] = ATG_TCF_b_cat_CIS: Attagene CIS-FACTORIAL HepG2 Assay for human T-Cell-Factor with beta-catenin (TCF/b-cat) (AID 2282965); settings: HepG2 TCF/beta-catenin cis-reporter transcription, actives raise or lower the signal
Method in brief: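 Endogenous TCF/LEF activity read as reporter transcript level via RT-PCR and capillary electrophoresis fluorescence in transfected HepG2, 24 h exposure; gain or loss of signal fitted against DMSO controls.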

Measured: AC50

C[Si](Cn1cncn1)(c1ccc(F)cc1)c1ccc(F)cc1
active: [1] 67.8 µM | [2] 3.52 µM | [3] 43.1 µM | [4] 18.7 µM | [7] 13.9 µM | [9] 50 µM
inactive: [5] | [6] | [8] | [10]

CNC(=O)Oc1cccc2c1OC(C)(C)O2
active: [2] 40.2 µM | [3] 50 µM | [6] 50 µM
not listed: [4]
inactive: all other assays above

CCc1cccc(CC)c1N(COC)C(=O)CCl
active: [2] 1.15 µM | [6] 7.75 µM
inactive: all other assays above

CC(=NC#N)N(C)Cc1ccc(Cl)nc1
active: [2] 64.9 µM
not listed: [4]
inactive: all other assays above

CCOP(=S)(OCC)SCCSCC
active: [2] 13.7 µM | [7] 29.5 µM
inactive: all other assays above

CCCCOC(=O)c1ccccc1C(=O)O
inactive: all assays above

CCOP(=S)(OCC)Oc1ccc([N+](=O)[O-])cc1
active: [2] 9.68 µM | [3] 50 µM | [7] 89.1 µM
not listed: [4]
inactive: all other assays above

CC1(C(=O)Nc2ccc(O)c(Cl)c2Cl)CCCCC1
active: [2] 2.91 µM | [3] 36.3 µM | [7] 23.1 µM
not listed: [4]
inactive: all other assays above

CCc1cnc(C2=NC(C)(C(C)C)C(=O)N2)c(C(=O)O)c1 (configuration not stated)
not listed: [4]
inactive: all other assays above

CCOP(=S)(OCC)Oc1ccc2c(C)c(Cl)c(=O)oc2c1
active: [2] 1.46 µM | [3] 15 µM
not listed: [4]
inactive: all other assays above

C[N+]1(C)CCCCC1
inactive: all assays above

CN1COCN(Cc2cnc(Cl)s2)C1=N[N+](=O)[O-]
active: [2] 50 µM
inactive: all other assays above

CCC(CC)Nc1c([N+](=O)[O-])cc(C)c(C)c1[N+](=O)[O-]
active: [2] 5.39 µM
inactive: all other assays above

CN(C)C(=O)Nc1cccc(C(F)(F)F)c1
not listed: [4]
inactive: all other assays above

O=[N+]([O-])c1cc(C(F)(F)F)c(Cl)c([N+](=O)[O-])c1Nc1ncc(C(F)(F)F)cc1Cl
inactive: [1] | [3] | [5] | [6] | [7] | [8] | [9] | [10]
active: [1] 6.88 µM | [2] 2.84 µM and 1.27 µM | [3] 14.6 µM | [8] 19.1 µM | [9] 15.4 µM | [10] 16.1 µM

C=C(C)[C@H]1Cc2c(ccc3c2O[C@@H]2COc4cc(OC)c(OC)cc4[C@@H]2C3=O)O1
active: [3] 0.0321 µM | [6] 0.039 µM | [7] 0.00445 µM
not listed: [4]
inactive: all other assays above

CNC(=O)ON=C(C)SC
inactive: all assays above

Cc1nn(-c2cc(NS(C)(=O)=O)c(Cl)cc2Cl)c(=O)n1C(F)F
active: [2] 5.33 µM
not listed: [4]
inactive: all other assays above

CCOP(=S)(OCC)OC(Cl)C(Cl)(Cl)Cl (configuration not stated)
active: [2] 35.6 µM | [7] 38.5 µM
inactive: all other assays above

CN(C)NC(=O)CCC(=O)O
inactive: all assays above

CC(COc1ccc(Oc2ccccc2)cc1)Oc1ccccn1 (configuration not stated)
active: [2] 13.7 µM | [3] 15.1 µM | [4] 12.2 µM
inactive: all other assays above

CCCSP(=O)(OCC)Oc1ccc(Br)cc1Cl (configuration not stated)
active: [2] 3.04 µM | [7] 1.31 µM
not listed: [4]
inactive: all other assays above

CC1=NNC(=O)N(/N=C/c2cccnc2)C1
not listed: [4]
inactive: all other assays above

Cc1cc(C2CC2)nc(Nc2ccccc2)n1
inactive: [4] | [8] | [9] | [10]
active: [1] 50 µM | [2] 13.4 µM | [3] 22 µM | [5] 90 µM | [6] 84.7 µM | [7] 12.6 µM

CNC(=O)ON=C(SC)C(=O)N(C)C
active: [2] 29.3 µM | [7] 50 µM
inactive: all other assays above

CCCOCC(=Nc1ccc(Cl)cc1C(F)(F)F)n1ccnc1
active: [2] 3.63 µM | [3] 2.67 µM | [7] 7.5 µM
not listed: [4]
inactive: all other assays above

CCOP(=O)(NC(C)C)Oc1ccc(SC)c(C)c1 (configuration not stated)
active: [2] 2.73 µM | [3] 21.4 µM | [7] 19.6 µM
inactive: all other assays above

COc1ccc(C(=CC(=O)N2CCOCC2)c2ccc(Cl)cc2)cc1OC
active: [2] 5.15 µM | [3] 21.8 µM | [4] 5.72 µM
inactive: all other assays above

Nc1c(Cl)cc([N+](=O)[O-])cc1Cl
active: [2] 44.2 µM | [3] 34.4 µM | [8] 75.9 µM
inactive: all other assays above

CCOC(=O)COc1cc(-c2nn(C)c(OC(F)F)c2Cl)c(F)cc1Cl
active: [2] 47.3 µM
inactive: all other assays above

CC(C)[C@H](C(=O)O[C@H](C#N)c1cccc(Oc2ccccc2)c1)c1ccc(Cl)cc1
active: [2] 1.04 µM
inactive: all other assays above

CC(Oc1cccc(Cl)c1)C(=O)O (configuration not stated)
inactive: all assays above

CCOP(=O)(OCC)Oc1cc(C)nc(C(C)C)n1
inactive: all assays above

FC(F)C(F)(F)OCC(Cn1cncn1)c1ccc(Cl)cc1Cl (configuration not stated)
active: [1] 78.8 µM | [2] 6.25 µM | [3] 44.5 µM | [4] 50 µM | [7] 13.2 µM
inactive: [5] | [6] | [8] | [9] | [10]
